Experimental data reported in PubChem BioAssay AID1159580 (chemical genetic matrix, 2015).
Values joined by “and” are separate entries in the source; they are usually repeats but may differ in a detail not shown here. Equal entries are not always repeated. Hit rate of the full screen: of about 5,500 compounds, about 2,000 (36%) were called active. Inconclusive results (about 18%) are left out. Rule as the data show it: active = normalized growth mostly below about 0.91 (no sharp cut-off); inconclusive = no clear call, values can overlap the other calls; inactive = mostly above about 0.92. The list shows a part of the results.

Experiment: chemical genetic growth profiling, strain panel (AID 1159580);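 also: tested at 20 µM; growth read once vehicle control cultures reached saturation at 30 °C; 1 = growth at the plate median or of vehicle wells; lower values mean less growth of the strain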
Details: S. cerevisiae deletion strains, growth OD

Measured: normalized growth

C[C@H](CCC(=O)O)[C@H]1CCC2C3C(CC[C@@]21C)[C@@]1(C)CC[C@@H](O)C[C@H]1C[C@H]3O (stereo partly specified)
inactive: locus YAL013W, strain DEP1, hits give low values 1.02 | locus YAL021C, strain ccr4, hits give low values 1.01 | locus YAL026C, strain drs2, hits give low values 0.987 | locus YAL030W, strain snc1, hits give low values 1.02 | locus YBL061C, strain skt5, hits give low values 1.02 | locus YBR009C, strain hhf1, hits give low values 0.973 | locus YBR021W, strain FUR4, hits give low values 1.02 | locus YBR023C, strain chs3, hits give low values 1.01 | locus YBR171W, strain sec66, hits give low values 1 | locus YBR229C, strain ROT2, hits give low values 1.02 | locus YBR231C, strain swc5, hits give low values 1.03 | locus YBR279W, strain paf1, hits give low values 1.01 | locus YCL011C, strain gbp2, hits give low values 1 | locus YCL016C, strain dcc1, hits give low values 0.982 | locus YCL029C, strain bik1, hits give low values 1.05 | locus YCL061C, strain MRC1, hits give low values 0.998 | locus YCL069W, strain vba3, hits give low values 1.02 | locus YCR088W, strain abp1, hits give low values 1.02 | locus YDL005C, strain med2, hits give low values 1.01 | locus YDL035C, strain GPR1, hits give low values 0.985 | locus YDL040C, strain nat1, hits give low values 1.01 | locus YDL074C, strain BRE1, hits give low values 1.09 | locus YDL101C, strain DUN1, hits give low values 1.02 | locus YDL134C, strain PPH21, hits give low values 1 | locus YDL185W, strain tfp1, hits give low values 1.07 | locus YDL192W, strain arf1, hits give low values 1.05 | locus YDR001C, strain nth1, hits give low values 1.02 | locus YDR069C, strain doa4, hits give low values 1.01 | locus YDR101C, strain arx1, hits give low values 1.04 | locus YDR159W, strain sac3, hits give low values 1.02 | locus YDR162C, strain NBP2, hits give low values 1.02 | locus YDR195W, strain ref2 1.13 | locus YDR297W, strain sur2, hits give low values 1.02 | locus YDR318W, strain mcm21, hits give low values 1.03 | locus YDR334W, strain swr1, hits give low values 1.04 | locus YDR335W, strain msn5, hits give low values 1.02 | locus YDR388W, hits give low values 1.04 | locus YDR392W, strain spt3, hits give low values 0.923 | locus YDR502C, strain sam2, hits give low values 1.04 | locus YEL003W, strain gim4, hits give low values 0.998 | locus YEL037C, strain rad23, hits give low values 1.02 | locus YEL061C, strain CIN8 (second series), hits give low values 1.02 | locus YEL061C, strain CIN8, hits give low values 1.02 | locus YER015W, strain faa2, hits give low values 1.05 | locus YER016W, strain bim1, hits give low values 1.01 | locus YER110C, hits give low values 1.05 | locus YER111C, strain swi4, hits give low values 1.02 | locus YER155C, strain BEM2 (second series), hits give low values 1.05 | locus YER155C, strain BEM2, hits give low values 1.04 | locus YER167W, strain BCK2, hits give low values 1.03 | locus YFR010W, strain ubp6, hits give low values 1.03 | locus YGL078C, strain dbp3, hits give low values 0.953 | locus YGL086W, strain mad1, hits give low values 1.03 | locus YGL167C, strain pmr1, hits give low values 1.02 | locus YGL173C, strain kem1, hits give low values 0.969 | locus YGL227W, strain vid30, hits give low values 1.02 | locus YGL240W, strain doc1, hits give low values 1.02 | locus YGL248W, strain PDE1, hits give low values 1.01 | locus YGL253W, strain hxk2, hits give low values 1.01 | locus YGR078C, strain PAC10, hits give low values 1.03 | locus YGR135W, strain pre9, hits give low values 1.02 | locus YGR252W, strain gcn5, hits give low values 0.929 | locus YHR013C, strain ard1, hits give low values 1.06 | locus YHR027C, strain rpn1, hits give low values 1.01 | locus YHR030C, strain SLT2, hits give low values 1.05 and 0.889 | locus YHR079C, strain IRE1 (second series), hits give low values 1.05 | locus YHR079C, strain IRE1, hits give low values 0.87 | locus YHR094C, strain hxt1, hits give low values 1.05 | locus YHR129C, strain ARP1, hits give low values 1.03 | locus YHR142W, strain chs7, hits give low values 0.993 | locus YHR200W, strain rpn10, hits give low values 1.06 | locus YIL066C, strain RNR3, hits give low values 1.03 | locus YIL073C, strain SPO22, hits give low values 1.12 | locus YIL125W, strain kgd1, hits give low values 1.05 | locus YIR030C, strain dcg1, hits give low values 1.05 | locus YJL092W, strain hpr5, hits give low values 1.03 | locus YJL095W, strain BCK1 (second series), hits give low values 1.02 | locus YJL095W, strain BCK1, hits give low values 1.04 and 0.89 | locus YJL115W, strain asf1, hits give low values 1.03 | locus YJL129C, strain trk1, hits give low values 1.03 | locus YJL134W, strain LCB3, hits give low values 1.03 | locus YJL154C, strain vps35, hits give low values 1.03 | locus YJL164C, strain tpk1, hits give low values 0.992 | locus YJL166W, strain qcr8, hits give low values 0.979 | locus YJL168C, strain set2, hits give low values 1.05 | locus YJL187C, strain SWE1 (second series), hits give low values 1 | locus YJL187C, strain SWE1, hits give low values 1.02 | locus YJR043C, strain POL32, hits give low values 0.999 | locus YJR066W, strain TOR1, hits give low values 0.862 | locus YJR075W, strain HOC1, hits give low values 1.04 | locus YKL009W, strain mrt4, hits give low values 0.9 | locus YKL068W, hits give low values 1.03 | locus YKL085W, strain MDH1 (second series), hits give low values 1.03 | locus YKL085W, strain MDH1, hits give low values 1.03 | locus YKL160W, strain elf1, hits give low values 0.974 | locus YKR001C, strain vps1, hits give low values 1.09 | locus YKR026C, strain gcn3, hits give low values 1.03 | locus YKR091W, strain srl3, hits give low values 1.01 | locus YLL001W, strain dnm1, hits give low values 0.991 | locus YLL026W, hits give low values 1.02 | locus YLL041C, strain sdh2, hits give low values 1.03 | locus YLR027C, strain aat2, hits give low values 1.01 | locus YLR039C, strain RIC1, hits give low values 1.02 | locus YLR058C, strain SHM2, hits give low values 1.01 | locus YLR102C, strain apc9, hits give low values 1.05 | locus YLR113W, strain HOG1, hits give low values 0.923 | locus YLR221C, strain rsa3, hits give low values 0.954 | locus YLR258W, strain gsy2, hits give low values 0.996 | locus YLR262C, strain YPT6, hits give low values 0.99 | locus YLR268W, strain sec22, hits give low values 1.03 | locus YLR320W, strain mms22, hits give low values 0.955 | locus YLR330W, strain CHS5, hits give low values 1.04 | locus YLR342W, strain FKS1 (second series), hits give low values 1.04 | locus YLR342W, strain FKS1, hits give low values 1 | locus YLR357W, strain rsc2, hits give low values 1.09 | locus YLR370C, strain arc18, hits give low values 0.993 | locus YLR371W, strain rom2, hits give low values 1.07 | locus YLR384C, strain iki3, hits give low values 1.01 | locus YLR418C, strain cdc73, hits give low values 1.03 | locus YML016C, strain PPZ1, hits give low values 1.02 | locus YML032C, strain rad52, hits give low values 1.02 | locus YML120C, strain ndi1, hits give low values 0.962 | locus YML124C, strain tub3, hits give low values 1.05 | locus YMR058W, strain fet3, hits give low values 1.01 | locus YMR078C, strain ctf18, hits give low values 1.08 | locus YMR125W, strain sto1, hits give low values 1.04 | locus YMR129W, hits give low values 1.01 | locus YMR205C, strain PFK2, hits give low values 0.989 | locus YMR223W, strain ubp8, hits give low values 1.01 | locus YMR231W, strain pep5, hits give low values 0.993 | locus YMR263W, strain SAP30, hits give low values 1.02 | locus YMR307W, strain GAS1, hits give low values 1.1 | locus YNL067W, strain RPL9B, hits give low values 0.999 | locus YNL071W, strain lat1, hits give low values 1.01 | locus YNL153C, strain GIM3, hits give low values 1 | locus YNL183C, strain NPR1, hits give low values 0.854 | locus YNL209W, strain ssb2, hits give low values 1.02 | locus YNL233W, strain BNI4, hits give low values 1.05 | locus YNL248C, strain rpa49, hits give low values 1.01 | locus YNL250W, strain rad50, hits give low values 1.03 | locus YNL271C, strain bni1, hits give low values 1.01 | locus YNL298W, strain CLA4, hits give low values 0.977 | locus YNL307C, strain MCK1, hits give low values 1.04 | locus YNL322C, strain KRE1 (second series), hits give low values 1.02 | locus YNL322C, strain KRE1, hits give low values 1.03 | locus YNR049C, strain mso1, hits give low values 1.01 | locus YNR052C, strain pop2, hits give low values 0.994 | locus YOL012C, strain htz1 1.83 | locus YOR001W, strain rrp6, hits give low values 0.979 | locus YOR061W, strain CKA2, hits give low values 1.06 | locus YOR069W, strain VPS5, hits give low values 1.03 | locus YOR070C, strain gyp1, hits give low values 1.01 | locus YOR080W, strain dia2, hits give low values 1.02 | locus YOR083W, strain WHI5, hits give low values 0.971 | locus YOR106W, strain vam3, hits give low values 0.928 | locus YOR136W, strain idh2, hits give low values 1.06 | locus YOR144C, strain elg1, hits give low values 1.04 | locus YOR184W, strain ser1, hits give low values 1.01 | locus YOR265W, strain rbl2, hits give low values 1.01 | locus YOR270C, strain vph1, hits give low values 0.964 | locus YOR290C, strain snf2, hits give low values 0.979 | locus YOR316C, strain cot1, hits give low values 1.05 | locus YPL051W, strain arl3, hits give low values 0.978 | locus YPL078C, strain atp4, hits give low values 0.982 | locus YPL106C, strain sse1, hits give low values 1.08 | locus YPL240C, strain hsp82, hits give low values 1.01 | locus YPL256C, strain CLN2, hits give low values 0.952 | locus YPR119W, strain clb2, hits give low values 1.03 | locus YPR141C, strain kar3, hits give low values 1.06 | locus YPR163C, strain tif3, hits give low values 1.06 | locus YPR167C, strain met16, hits give low values 1.05 | strain wtn01, hits give low values 1.06
active: locus YDR137W, strain rgp1, hits give low values 0.786 | locus YLR262C, strain YPT6 (second series), hits give low values 0.799 | locus YOL147C, strain pex11, hits give low values 1.07 [resistant] | locus YOR231W, strain MKK1, hits give low values 0.849
